Each structure is given as a SMILES string. This is part of a sample that, as a whole, favours compounds with a hit. Of some 83,000 tested, about 20% had one in any assay.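 96-well plates, one dose, 48 hours. Percent growth reported; active if below 10.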 Values without a mark were called inactive. Calls of active or inactive are those of the source.

Test systems include T-47D breast; BT-549 breast; MDA-MB-435 melanoma; SW-620 colon; MCF7 breast; HCT-116 colon; HCC-2998 colon; KM12 colon.
Assay in all cases: NCI-60 one-dose screen, 48 h (100 = growth as untreated, 0 = no growth, -100 = all killed)
Holding throughout (details): 10 µM unless noted

Regarding `COC(=O)c1cccc2c1N(C)c1c(cccc1C(=O)OC)CC2`, the growth is 95.6% with T-47D breast; 112% in the test with BT-549 breast; 101% in the test with MDA-MB-435 melanoma; 105% in the test on SW-620 colon; 108% with MCF7 breast; 104% in the test on HCT-116 colon. The values for the growth in the test with HCC-2998 colon and in the test on KM12 colon were 97.4% and 101%, respectively.

For `NC(=N\N=C/c1ccc(O)cc1)/C(N)=N\N=C/c1ccc(O)cc1`, the growth in the test on T-47D breast is 49.6%; in the test on BT-549 breast it was 52.5%; with MDA-MB-435 melanoma, 44.7%; in the test on SW-620 colon, 40.8%; in the test with MCF7 breast, 66.4%; in the test with HCT-116 colon, 62.2%. Also, the growth in the test on HCC-2998 colon was 51%; in the test on KM12 colon, 23.6%.

With `Cc1cc(N/N=C/c2nc(-c3ccccc3)oc2C)c2cc(Br)ccc2n1`, the growth is 75.6% in the test on T-47D breast; 93.4% with BT-549 breast; 43.4% in the test with MDA-MB-435 melanoma; 28.4% in the test with SW-620 colon; 46.2% in the test on MCF7 breast; 42% with HCT-116 colon. The growth with HCC-2998 colon is 100%; with KM12 colon, 82%.

`COc1ccc2[nH]c(=O)c(/C=N/Nc3nc(-c4ccccc4)cs3)c(O)c2c1`: the growth is 72.6% in the test on T-47D breast; 60.8% in the test on BT-549 breast; 79.3% in the test on MDA-MB-435 melanoma; 67.2% in the test on SW-620 colon; 67.2% in the test with MCF7 breast; 50.8% in the test on HCT-116 colon. Moreover, the growth is 77.6% in the test on HCC-2998 colon and 69.3% in the test with KM12 colon.

Turning to `O=c1ccn(C2CC(O)C(O)C(CO)O2)c(=O)[nH]1` (configuration not stated), the growth in the test on T-47D breast was 102%; in the test with BT-549 breast it was 114%; in the test with MDA-MB-435 melanoma, 116%; with SW-620 colon it was 114%; in the test with MCF7 breast, 97.4%; in the test with HCT-116 colon, 107%. The growth with HCC-2998 colon is 117%; with KM12 colon it was 121%.

Regarding `Cc1csc(NC(c2ccccc2)c2c(C)nc3ccccn23)n1` (configuration not stated), the growth in the test on T-47D breast was 86.9%; in the test on BT-549 breast, 97%; with MDA-MB-435 melanoma, 102%; in the test on SW-620 colon, 96.3%; in the test on MCF7 breast, 94.6%; in the test with HCT-116 colon, 91%. Further, the results for the growth in the test on HCC-2998 colon and in the test on KM12 colon were 105% and 99.8%, respectively.

With `CCN(CC)CCCC(C)Nc1c2ccc(Cl)cc2nc2cc(OC)c(OC)cc12` (configuration not stated), the growth is 61.9% in the test with T-47D breast; 55.3% with BT-549 breast; -81.8% (active) in the test with MDA-MB-435 melanoma; -25.2% (active) in the test with SW-620 colon; 0.0607% (active) with MCF7 breast; -42.5% (active) in the test with HCT-116 colon. For the same compound, the growth in the test on HCC-2998 colon is 18.1%; with KM12 colon, 8.52% (active).

On to `COc1ccc(-c2nc(/C=N/Nc3cc(C)nc4ccc(Br)cc34)c(C)o2)cc1`, for which the growth in the test on T-47D breast was -42.1% (active); with BT-549 breast, 91%; in the test with MDA-MB-435 melanoma it was -95.6% (active); with SW-620 colon it was -86.6% (active); in the test with MCF7 breast, -75.2% (active); with HCT-116 colon it was -74.6% (active). For the same compound, the results for the growth with HCC-2998 colon and in the test on KM12 colon were -67.1% (active) and -90.4% (active), respectively.

For the compound `NC(N)=N/N=C/c1ccc(-c2ccc(-c3cc(Cl)cc(Cl)c3)s2)cc1`, the growth with T-47D breast is 28.8%; in the test with BT-549 breast, 95.7%; in the test on MDA-MB-435 melanoma, 1.1% (active); in the test with SW-620 colon, -66.3% (active); in the test on MCF7 breast it was -39.9% (active); in the test on HCT-116 colon, -75.9% (active). In addition, the growth with HCC-2998 colon is -17.3% (active); in the test on KM12 colon it was -62.4% (active).

As to `CN1C(=O)N(C)C2C1NN=c1s/c(=C\C=C\c3ccccc3)c(=O)n12` (configuration not stated), the growth in the test with T-47D breast was 53.1%; in the test with BT-549 breast it was 55.2%; in the test on MDA-MB-435 melanoma, 4.66% (active); with SW-620 colon it was 40%; in the test with MCF7 breast, -94.6% (active); in the test on HCT-116 colon, 31.8%. In addition, the growth with HCC-2998 colon is 63.1%; in the test with KM12 colon, 23.2%.

`CC(C)(C)n1cc(-c2ccnc(NCCCNS(=O)(=O)c3cccc(F)c3)c2)c(-c2cccc(O)c2)n1`: the growth was 35.7% in the test on T-47D breast; 67.4% in the test on BT-549 breast; 61.2% with MDA-MB-435 melanoma; 24.5% in the test with SW-620 colon; 21.6% in the test with MCF7 breast; 47.1% in the test with HCT-116 colon. The growth was 15.7% with HCC-2998 colon and 26.5% with KM12 colon.

In the case of `CCCCCc1cc[n+](CC(=O)c2ccc([N+](=O)[O-])cc2)cc1`, the growth was 56.7% in the test with T-47D breast; 77% in the test with BT-549 breast; 68.2% with MDA-MB-435 melanoma; 49% in the test on SW-620 colon; 43% in the test with MCF7 breast; 21.2% in the test on HCT-116 colon. The growth in the test with HCC-2998 colon was 58.1%; in the test with KM12 colon it was 50%.

In the case of `Cc1cc(C)n(-c2nnc3n2N=C(c2ccc(-c4ccccc4)cc2)CS3)n1`, the growth in the test on T-47D breast was 48.7%; with BT-549 breast, 48.7%; with MDA-MB-435 melanoma, -7.2% (active); in the test on SW-620 colon it was 36.7%; in the test on MCF7 breast, 28%; with HCT-116 colon, 41.8%. For the same compound, the growth is 76.8% in the test with HCC-2998 colon and 53% in the test on KM12 colon.

In the case of `CN(C)CCN1C(=O)c2ccc3c4c(ccc(c24)C1=O)C(=O)N(CCN=C=S)C3=O`, the growth in the test on T-47D breast was -54.5% (active); in the test on BT-549 breast it was -87.5% (active); in the test with MDA-MB-435 melanoma, -90.9% (active); in the test with SW-620 colon, -68.1% (active); in the test on MCF7 breast it was -67.7% (active); in the test with HCT-116 colon, -71.9% (active). For the same compound, the values for the growth in the test on HCC-2998 colon and in the test on KM12 colon were -87.4% (active) and -93% (active), respectively.

The values are drawn from PubChem BioAssay (NCI).
